ChEMBL document CHEMBL3988442, “University of Dundee, Small-Polar-MMV Screening Library” (2021)

Target: AMP-activated protein kinase, AMPK (Homo sapiens) (UniProt P54646+O43741+P54619+Q9UGJ0+Q9Y478+Q13131+Q9UGI9)
Assay: AMP-dependent Kinase enzyme assay. An in vitro enzyme assay that detects ADP turnover that is directly proportional to AMPK activity. This uses naive AMPK that is activated during the assay with MK-8722
Assay type: functional
Set-up: scale not given: direction of the effect not stated beside the values
Details: 30 µM

Cc1nonc1CN(C)c1nc(-c2ccco2)nc2c1CCN(C)CC2
Percent Effect: 4.86%

O=C(NCc1ccc(-n2cncn2)nc1)c1cnccn1
Percent Effect: -5.91%

COCc1ncc(CN2CCC3(CCNC(=O)CC3)CC2)cn1
Percent Effect: 0.0611%

CN1CC(C(=O)NCCc2ccc(Br)cc2F)CC1=O (stereo not given)
Percent Effect: 7.63%

CC(c1nnc(-c2ccccc2)o1)N1CCC(Nc2ccccc2)CC1 (stereo not given)
Percent Effect: 4.64%

CCN(CC)CCNCc1cc(O)c2cc(C)ccc2n1
Percent Effect: 0.484%

COCCCN1CC2(CCCN(CCn3cc(Cl)cn3)C2)CCC1=O (stereo not given)
Percent Effect: 5.56%

Cc1c(NC(=O)N(C)CCn2cnnc2)cccc1OC1CCCC1
Percent Effect: -2.5%

CCCN(CCC)C(=O)CN1CCCC1C(=O)N(C)C (stereo not given)
Percent Effect: -3.78%

COc1cccc2c1CCCCN2C(=O)c1oc(C)nc1C
Percent Effect: 5.74%

COCC1(Nc2nc(C)nc3c2cnn3C)CCCC1
Percent Effect: -2.92%

COc1cc(N(C)CCCn2nc(C)cc2C)ncn1
Percent Effect: 13.8%

Cc1nc2c(c(NC(C)c3nnn[nH]3)n1)Cc1ccccc1OC2 (stereo not given)
Percent Effect: -6.31%

CC(C)c1noc(OCC(=O)N2CCCCC2C)n1 (stereo not given)
Percent Effect: -1.04%

O=C(Cn1ccc2ncccc2c1=O)N1CCCCC1
Percent Effect: -2.48%

COc1cccc(CCn2ccnc2-c2cn(C3CCNCC3)nn2)c1
Percent Effect: -20.9%

CSCCC1c2nc[nH]c2CCN1Cc1[nH]c2ccc(F)cc2c1C (stereo not given)
Percent Effect: 2.26%

CO[C@@H]1c2ccccc2C2(CCN(C(=O)CNS(C)(=O)=O)CC2)[C@H]1O
Percent Effect: 19.3%

CC(NCC(=O)NCC(=O)Nc1ccc(F)cc1)c1cccs1 (stereo not given)
Percent Effect: 8.16%

CN1C[C@H](c2ccccc2)[C@H]2CN(C(=O)Cc3ccc(O)cc3)CC[C@H]21
Percent Effect: 4.46%

CC(C)CNC(=O)c1[nH]nc(C2CC2)c1Br
Percent Effect: -2.23%

COc1ncc(CN2CCC3(CCNC(=O)CC3)CC2)cn1
Percent Effect: -1.6%

Cc1nc(COc2ccc(N(C)S(C)(=O)=O)cc2)sc1C
Percent Effect: -7%

Cc1nc2c(c(=O)[nH]1)CN(C(=O)CC[C@@H]1CCCN3CCCC[C@H]13)C2
Percent Effect: 16.1%

CCCn1ncc(C(=O)N2CCCC(OCc3ccccn3)C2)c1C (stereo not given)
Percent Effect: -1.18%

O=C1NCCCCC1NC(=O)N1CCCc2cc(F)ccc21 (stereo not given)
Percent Effect: 6.88%

CCn1cc(NC(=O)NCCN2CCCc3ccccc32)cn1
Percent Effect: 7.2%

Cc1sc(C(=O)NS(C)(=O)=O)cc1-c1ccc(F)cc1
Percent Effect: -4.08%

COc1c(C)cnc(CN2CCn3c(C)nnc3C2)c1C
Percent Effect: 8.91%

Cc1nc(CN2CCN(CC(O)CN3CCOCC3)CC2)oc1C (stereo not given)
Percent Effect: -2.09%

Fc1ccc(COCC2CCN(Cc3ccccn3)CC2)cc1
Percent Effect: 1.48%

CN(Cc1ccccc1)c1cnn(CC2CCCCO2)c(=O)c1 (stereo not given)
Percent Effect: 7.07%

COc1ccc(Br)cc1S(=O)(=O)N(C)Cc1ccc(N(C)C)cc1
Percent Effect: -1.52%

CN(C)Cc1nc(C(=O)N2CCCC(COc3ccc(F)cc3)C2)cs1 (stereo not given)
Percent Effect: 8.59%

Cc1cnn(C2CN(c3ccccc3S(=O)(=O)C(F)(F)F)C2)c1
Percent Effect: 9.6%

CC(=O)N[C@@H]1CN(C(=O)c2cccc(C(F)(F)F)c2)C[C@H]1O
Percent Effect: 5.07%

CN(Cc1csc(-c2cccs2)n1)Cc1cccnc1N
Percent Effect: 3.93%

CCN(CCCNC(=O)Nc1ccccc1C(C)C)S(C)(=O)=O
Percent Effect: 11%

C[C@@H]1CN(CC(=O)NCc2ccccn2)C[C@]1(C)O
Percent Effect: 8.43%

O=C(c1coc(COc2ccccc2F)n1)N1CCC[C@H]1CO
Percent Effect: 8.7%

CCn1c(C2CCNCC2)nn(CCn2ccc(C)n2)c1=O
Percent Effect: 5.45%

CN1CC=C(CCN(C)C(=O)CCc2ccccc2)CC1
Percent Effect: -0.771%

CCN(CC)CCN(CC(C)C)c1cc(C(F)(F)F)nc2ncnn12
Percent Effect: 0.943%

COC(=O)NCC(=O)NC1(C)CCc2ccccc2C1 (stereo not given)
Percent Effect: 12.8%

CCOCc1ccc(NC(=O)N2CCOC3(CCC3)C2)cc1
Percent Effect: -2.16%

CN(C)c1ccccc1C(=O)N1CCCC(c2ccc(C(=O)O)cc2)C1 (stereo not given)
Percent Effect: -3.47%

CCc1ocnc1C(=O)N1CCC2(CCCN(CC(C)(C)C)C2=O)C1 (stereo not given)
Percent Effect: 9.83%

OC(CNCc1nnc2ccccn12)c1ccc2c(c1)OCCCO2 (stereo not given)
Percent Effect: 9.77%

CC(=O)c1cnc(NCCN2CCCC2)nc1C
Percent Effect: -8.98%

CSCCC(NC(=O)c1ccco1)C(=O)N(C)Cc1ccsc1 (stereo not given)
Percent Effect: -5.54%

O=C(NC1CCCN(Cc2c(F)cccc2F)C1)c1cc[nH]n1 (stereo not given)
Percent Effect: -4.83%

O=C(C1CNCCN1C(=O)CCOc1ccccc1)N1CCOCC1 (stereo not given)
Percent Effect: 13%

Cn1ccc(C(=O)N2CCCCC2c2cc(CCO)[nH]n2)n1 (stereo not given)
Percent Effect: 30.2%

COc1ccccc1S(=O)(=O)N1CCN(C)[C@@H]2CS(=O)(=O)C[C@@H]21
Percent Effect: -1.29%

Cc1noc(C)c1C(=O)N[C@@H]1CC[C@@H](Oc2ccccc2)[C@@H]1O
Percent Effect: 18.4%

NC(=O)C1CCN(C(=O)NC(Cc2ccccc2)C(F)(F)F)CC1 (stereo not given)
Percent Effect: 0.0823%

Cc1nsc(C(=O)NCCc2ccc(F)cc2)n1
Percent Effect: -2.41%

O=C1NCCCC12CCN(Cc1ccc(-c3ccccc3)s1)C2 (stereo not given)
Percent Effect: 6.83%

O=C(O)CCc1cc2n(n1)CCCN(C(=O)c1ccc(Cl)s1)C2
Percent Effect: 2.58%

NC(=O)NC(CC(=O)N1CCc2sccc2C1)c1ccccc1F (stereo not given)
Percent Effect: 3.63%

CCc1cc(CNC(=O)c2cc(NC(=O)C(C)C)ccc2Cl)[nH]n1
Percent Effect: 0.911%

CC(C)N(Cc1ccccn1)C(=O)CCC(=O)c1ccc(F)cc1F
Percent Effect: -0.0134%

CN(C)CCN(Cc1cccc(F)c1)C(=O)c1ccn(C)c(=O)c1
Percent Effect: 9.63%

O=C1CCC2(CCNCC2)CN1Cc1nnc2ccccn12
Percent Effect: 8.07%

NC(=O)N1CCCCCC1C1CCN(c2nccc(C(F)(F)F)n2)CC1 (stereo not given)
Percent Effect: -5.81%

O=C(c1cnn[nH]1)N(Cc1ccncc1)CC1CCCO1 (stereo not given)
Percent Effect: -5.18%

Cc1cc(C2CCCN(Cc3noc(Cc4ccccc4)n3)C2)n[nH]1 (stereo not given)
Percent Effect: 35%

COc1cccc(S(=O)(=O)N2CCCCC2CCN2CCOCC2)c1 (stereo not given)
Percent Effect: 39.4%

C=C(C)COc1cccc(CNCCc2nc(N)cc(O)n2)c1
Percent Effect: 3.76%

O=C1CN(C(=O)CC2c3ccccc3CCc3ccccc32)CCN1
Percent Effect: 30.9%

NC(=O)C1Cc2ccccc2CN1CCC(=O)N1CCc2ccccc21 (stereo not given)
Percent Effect: -3.92%

CN1N=C(C(=O)NCCc2ccc(OC3CCCC3)cc2)CCC1=O
Percent Effect: -0.783%

COCCN(CCOC)C(=O)c1cnn(C)c1-n1c(C)ccc1C
Percent Effect: -1.28%

CC(OCC1CC1)C(=O)NCCC(=O)Nc1ccccn1 (stereo not given)
Percent Effect: 12.4%

CC(c1ncc(-c2ccccc2)o1)N1CCN(C(=O)C(C)(C)C)CC1 (stereo not given)
Percent Effect: 12.7%

CCCc1ccc(CN2CCC3(CC2)CNC(=O)C3)o1
Percent Effect: 18.2%

Cn1cc(N2CCN(c3ccc(C#N)c(Cl)c3)CC2=O)cn1
Percent Effect: -3.11%

Cc1cc(NC(=O)N2CCC[C@@H]2CO)nn1-c1ccccc1Cl
Percent Effect: 3.2%

Cc1ccnc2c1NC(=O)CN2C(=O)CCC(F)(F)F
Percent Effect: 1.79%

COc1ccccc1C(C)(C)NC(=O)c1ccc(F)c(NC(C)=O)c1
Percent Effect: -4.2%

Cc1nn2cccnc2c1C(=O)NCc1ccnc(OCC2CC2)c1
Percent Effect: 4.11%

CCC1COCCN1C(=O)NCc1nccn1CC(C)C (stereo not given)
Percent Effect: -3.83%

CC(=O)N1CCc2nc(N(C)C)nc(NCCc3ccccc3)c2CC1
Percent Effect: 3.82%

CNCc1cn(C2CCN(C(=O)NCc3ccco3)CC2)nn1
Percent Effect: 0.812%

O=C(CCC1CCCN(C(=O)CCc2ccc(F)c(F)c2)C1)NC1CC1 (stereo not given)
Percent Effect: 5.21%

Cc1ccc(CNCc2nccn2C)c(OCC2CC2)c1
Percent Effect: 3.02%

Cn1cc(CN2CCC(c3ncc(Cl)cc3S(C)(=O)=O)CC2)cn1
Percent Effect: 9.1%

C[C@@H]1CN(Cc2cc3ccccc3n2C)CC[C@]1(C)O
Percent Effect: 5.04%

O=C(Nc1ccncc1)NC1CCN(c2ccccc2OC(F)F)C1 (stereo not given)
Percent Effect: -0.97%

O=C(NCCc1cc(N2CCOCC2)nc(N2CCCC2)n1)C1CC1
Percent Effect: 13.9%

CN(CCc1ncnn1-c1ccccc1Cl)C1CCS(=O)(=O)C1 (stereo not given)
Percent Effect: -10%

COCCC(=O)N1CCCC(CCC(=O)NCc2cccc(OC)c2)C1 (stereo not given)
Percent Effect: 14.2%

CC(C)N(Cc1ccccn1)C(=O)CCC(=O)c1ccccc1
Percent Effect: -4.49%

O=C(Nc1cccc(C(=O)OCC2CCCN2)c1)c1ccoc1 (stereo not given)
Percent Effect: 0.474%

O=C(NCC(O)c1cccc(O)c1)C1CCN(C2CCCCC2)CC1 (stereo not given)
Percent Effect: 0.496%

CCc1ccc(C(=O)NC2CCN(c3ccn(C)n3)C2)o1 (stereo not given)
Percent Effect: 1.78%

CN(C)CC(=O)N1CCN(c2cc(N3CCCC3CO)ncn2)CC1 (stereo not given)
Percent Effect: -7.31%

c1ccc(OCCNC2=NCCCN2)cc1
Percent Effect: -8.51%

Cc1cc(CN(C)C(=O)CNS(=O)(=O)c2cccs2)no1
Percent Effect: 7.18%

COCc1ccccc1NC(=O)CCNC(=O)c1ccoc1
Percent Effect: -3.07%
